# Anthrax LF prot – Bacillus anthracis LF protease inhibitors, primary screen, biochemical, multiplex microsphere, MLPCN library; Lethal factor (Bacillus anthracis), P15917; multiplex microsphere protease cleavage assay; inhibition, % at 10 µM; AID 588501, 2011; hit rate 0.12% among 360,000
# BoNT-A LC inh2 – BoNT/A light chain protease inhibitors, primary screen, biochemical, flow cytometry, MLPCN library; multiplex microsphere protease substrate cleavage; inhibition, % at 10 µM; hit rate 0.17% among 360,000
# Autofluor counter – flagged as autofluorescent in microsphere protease counterscreen; compound autofluorescence counterscreen, microsphere flow cytometry; stronger effect = higher value; fluorescence intensity (no concentration beside the values); hit rate 3.1% among 360,000; AID 624483; in the data active means fluorescence intensity above about 16000; inconclusive means no clear call, values can overlap the other calls
# BoNT-F LC inh – BoNT/F light chain protease inhibitors, primary screen, biochemical, flow cytometry, MLPCN library; AID 588497, 2011; inhibition, % at 10 µM; Multiplex microsphere protease cleavage assay; hit rate 0.22% among 360,000; in the data active means inhibition above about 35%, passing the limit was not always enough; inconclusive means no clear call, values can overlap the other calls
# Hits are given with their value; . = inactive; ? = inconclusive. The list is not random: actives were taken first. Their share in the collection is about 3.5%. Unless noted, no stated cut-off is given here; in the data, active means inhibition above about 30%; inconclusive means no clear call, values can overlap the other calls; inactive means below that.
SMILES,Anthrax LF prot,BoNT-A LC inh2,Autofluor counter,BoNT-F LC inh
O=C(Nc1ccc2nsnc2c1)c1ccc2c(c1)OCO2,.,.,23719,.
COc1ccc(NC(=O)C2=C(C)NC(=O)NC2c2cccc(OC)c2OC)c(OC)c1 (centres undefined),.,?,20365,.
Cc1nonc1OCC(C)(COc1nonc1C)NC(=O)c1ccccc1,.,.,21066,.
COCCN(CCOC)Cc1cc(=O)oc2ccc3ccccc3c12,.,.,.,.
COc1ccc(-c2nnn(CC(=O)N(Cc3ccccc3Cl)C(C(=O)NCC3CCCO3)c3ccco3)n2)cc1 (centres undefined),.,.,20046,.
C=CC[C@H](CC(=O)N(CCO)Cc1ccccc1)C(=O)N[C@H](C)COC(=O)[C@@H](CC=C)CC(=O)OC(C)(C)C,.,.,.,.
Cc1nn(Cc2ccc([N+](=O)[O-])cc2)c(=O)n1-c1ccccc1,.,?,17702,.
NC(=O)C1CCN(Cc2nc3ccccc3c(=O)[nH]2)CC1,.,.,23828,.
CC1(C)CC(=O)C=C(NNC(=O)c2ccccc2O)C1,.,.,16377,.
COc1ccc(N2C(=O)c3ccccc3NC23CCCCC3)cc1,.,.,.,.
CCOC(=O)c1oc2ccc(S(=O)(=O)N3CCC(C)CC3)cc2c1C,.,.,.,.
CCOc1ccc(OCCSc2nc(C)cc(=O)[nH]2)cc1,.,.,.,.
Cc1nc(NC(C)C(=O)O)c2nc(C)oc2n1 (centres undefined),.,.,21393,.
CCOC(=O)N1CCC(Nc2ncnc3c2cnn3-c2ccccc2)CC1,.,?,26060,.
O=C(Nc1ccc(Cl)cc1)N1CCCC1,.,.,22686,.
COC(=O)/C=C1\NC(=O)C(C)S1 (centres undefined),.,.,.,.
CN1CCN(C(=O)c2ccc(COc3cc(Cl)ccc3Cl)o2)CC1,.,.,.,.
O=C(NC1CCCCC1)C(c1ccc(F)cc1)N(Cc1ccco1)C(=O)Cn1nnc2ccccc21 (centres undefined),.,.,18842,.
C(=N\Nc1nc2ccccc2[nH]1)/c1ccccc1,.,.,.,.
CCC1(C)COC2(OC1)C(=O)Nc1ccccc12 (centres undefined),.,.,20257,.
O=C(CCN1CCCCC1)Nc1ccc(Br)cc1C(=O)c1ccccc1,.,.,.,.
CS(=O)(=O)c1ccc(N2CCOCC2)c(S(C)(=O)=O)c1,.,.,20225,.
O=C(NCc1nc2ccccc2[nH]1)c1cccc(S(=O)(=O)N2CCCC2)c1,.,.,.,.
CCOC(=O)c1ccc(S(=O)(=O)N2CCN(CC(=O)NC(=O)NC(C)(C)C)CC2)cc1,.,?,?,.
O=c1[nH]c(CN2CCN(S(=O)(=O)/C=C/c3ccccc3)CC2)nc2ccccc12,.,.,.,.
SMILES,Anthrax LF prot,BoNT-A LC inh2,Autofluor counter,BoNT-F LC inh
Cc1cccc(N(C)c2cc(-c3ccc(F)cc3)nc3ccnn23)c1,.,.,.,.
CC(C)(C)CN1CCN(Cc2cccnc2)CC1CCO (centres undefined),.,.,.,?
COc1ccc(N2C(=O)CC(N3CCC(O)(c4ccc(Cl)cc4)CC3)C2=O)cc1 (centres undefined),.,?,16898,.
OCC[C@@H]1C[C@H](O)[C@@H](O)[C@@]2(OCc3ccc4ccccc4c32)O1,.,.,.,.
Cn1c(=O)c2c(nc(SCCCO)n2Cc2ccccc2Cl)n(C)c1=O,.,.,16181,.
O=C(NCc1ccco1)c1cc(-c2ccc(Cl)cc2)on1,.,.,22771,.
Cc1ccnc(NC2(C(F)(F)F)N=C(c3ccccc3)NC2=O)c1 (centres undefined),.,.,19679,.
Cc1cc(C)c(C)c(S(=O)(=O)N2CCC(C(=O)OCC(=O)N3c4ccccc4NC(=O)C3(C)C)CC2)c1C,.,.,24651,.
CC1(C)OC2COC(c3[nH]nc4c(=O)[nH]c(=O)[nH]c34)C2O1 (centres undefined),.,.,.,.
CS(=O)(=O)N(Cc1ccc(C(=O)NCCSCc2ccco2)cc1)c1ccccc1,.,.,21841,.
COC(=O)c1c[nH]n2c(=O)cc(C)nc12,.,.,23157,.
CCN(CC)S(=O)(=O)c1cccc(-c2nnc(SCC(=O)NC3CCCCCC3)n2N)c1,.,.,22076,.
CC1CCCC(C)N1CCNC(=O)Nc1ccc(Cl)cc1 (centres undefined),.,.,22625,.
CN1CCN(CCNC(=O)Nc2ccc(Cl)cc2)CC1,.,.,.,?
O=C(OCC1OC(n2cnc3c(N(C(=O)c4ccccc4)C(=O)c4ccccc4)ncnc32)C(O)C1F)c1ccccc1 (centres undefined),.,.,24792,.
COCCN1C(=O)/C(=C/c2ccc(N3CCCC3)cc2C)SC1=S,58,100,18023,.
CC(C)(C)C1CCc2onc(C(=O)Nc3cnn(Cc4ccc(F)cc4)c3)c2C1 (centres undefined),.,.,18196,.
CN1C(=O)CC(NNC(=O)c2ccccc2)C1=O (centres undefined),.,.,.,.
O=C1Cc2cc(S(=O)(=O)N3CCN(c4cccc(Cl)c4)CC3)ccc2N1,.,.,.,.
Cn1cccc1Cc1nnc(SCC(=O)NCc2ccccc2Cl)n1-c1ccc(F)cc1,.,.,.,.
Fc1ccc(CSc2nnc(-c3cnccn3)n2Cc2ccco2)cc1,.,.,24676,.
O=c1[nH][nH]c2c1[C@@H](c1ccc(F)cc1)O[C@H](CCOCc1ccccc1)C2,.,.,.,.
CC(C)C(=O)N1CCCC1(C)C(=O)Nc1ccccc1 (centres undefined),.,.,.,.
CC(C)OC(=O)CSc1nnc(-c2cnccn2)n1Cc1ccco1,.,.,.,.
COc1ccc(C2=CC(=O)C[C@H](c3ccc(Cl)cc3)C2)cn1,.,.,.,.
NC(=O)C(c1ccc(Cl)cc1Cl)c1ncc(C(F)(F)F)cc1Cl (centres undefined),.,?,19681,.

# From PubChem
